# Six1-Eya2 inh – qHTS Assay for Inhibitors of the Six1/Eya2 Interaction; Homeobox protein SIX1 (Homo sapiens) + Protein phosphatase EYA2 (Homo sapiens), …; AlphaScreen GST-Six1/His-Eya2 binding, biochemical; hits give low values; activity change, % (test concentration not listed); 360,000 compounds, 0.56% hits; AID 651725, 2012
#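 Homogeneous AlphaScreen proximity assay pairing GST-Six1 with His-tagged Eya2 (added as 5X mix: 250 nM and 500 nM) in 50 mM Tris pH 8.0, 300 mM NaCl, 1 mM TCEP. Glutathione donor and nickel acceptor beads; 1 h, 37 °C, dark.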
# PI5P4K alpha inh – qHTS for Inhibitors of phosphatidylinositol 5-phosphate 4-kinase (PI5P4K). 330,000 compounds, 1.2% hits. max response, %. AID 652105, 2013. Phosphatidylinositol 5-phosphate 4-kinase type-2 alpha (Homo sapiens), P48426. PI5P4Kalpha enzyme, ADP-Glo luminescence, 60 min; hits give low values; active means max response of -50% or lower; inconclusive means between -30% and -50%; inactive means -30% or higher; further: value at the top dose of about 77 µM
# Target sequence (P48426 whole entry, looked up): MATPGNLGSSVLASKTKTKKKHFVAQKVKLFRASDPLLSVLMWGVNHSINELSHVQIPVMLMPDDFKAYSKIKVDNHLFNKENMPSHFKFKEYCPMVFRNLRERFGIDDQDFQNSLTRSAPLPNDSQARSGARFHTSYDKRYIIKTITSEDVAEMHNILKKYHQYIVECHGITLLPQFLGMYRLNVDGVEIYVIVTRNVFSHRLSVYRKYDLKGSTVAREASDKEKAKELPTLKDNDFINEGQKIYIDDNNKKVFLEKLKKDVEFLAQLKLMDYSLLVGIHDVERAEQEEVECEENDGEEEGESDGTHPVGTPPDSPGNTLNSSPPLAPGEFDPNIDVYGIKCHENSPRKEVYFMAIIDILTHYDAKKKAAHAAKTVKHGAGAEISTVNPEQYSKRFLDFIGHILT
#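 Compounds were pin-transferred onto PI5P4Kalpha and substrate in HEPES pH 7.4 buffer with EGTA, CHAPS and 5% DMSO. ATP (5 microM final) started the reaction, which ran 60 minutes at room temperature before ADP-Glo detection.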
# Akt phos inh – HTS Assay for Inhibitors of Akt Phophorylation: Primary Screen; Neuro2A IGF-stimulated pAkt S473 HTRF, 20 min; hits give low values; activity change, % for hits at 50 µM; 360,000 compounds, 0.32% hits; AID 651550, 2012; in the data active means activity change below about -80%; inconclusive means mostly about -51% to -80%
#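 Neuro2A cells (4,500/well, DMEM with 0.5% FBS) were treated with compound at a single 50 µM final concentration, stimulated with 6 nM IGF for 20 min at 37 °C, and lysed. Phospho-Akt Ser473 was read by HTRF as 665/615 ratio ×10^4.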
# PI4K2A inh – qHTS for small molecular inhibitors of PI4K2A; AID 1346378, 2018; Phosphatidylinositol 4-kinase type 2-alpha (Homo sapiens), Q9BTU6; purified PI4K2A, ADP-Glo luminescence, 1 h; hits give low values; activity change, negative = inhibition, % at 76.9 µM; 420,000 compounds, 0.13% hits; in the data active means activity change below about -50%; inconclusive means mostly about -30% to -49%;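 further: -100% = wells without enzyme as full effect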
#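 PI4K2A activity was measured by ADP-Glo luminescence: enzyme (4 ug/mL stock) and phosphatidylinositol (1.2 mM stock) in Tris pH 7.5/MgCl2/EGTA/Triton X-100 buffer were reacted with ATP (300 microM stock) for one hour at ambient temperature.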
# CtBP-E1A blk – qHTS Assay for Inhibitors of the CtBP/E1A Interaction. CtBP / adenovirus E1A interaction (AlphaScreen). activity change, % (concentration not given with the values). 340,000 compounds, 0.49% hits. AlphaScreen GST-E1A/His-CtBP binding, 1536-well; hits give low values. AID 651724, 2012
#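 AlphaScreen with 125 nM GST-E1A and 125 nM His-CtBP (5X stocks) in Tris pH 8.0, 300 mM NaCl, BSA, Tween 20, TCEP. Compounds preincubated 2 h at 37 deg C, then glutathione donor/nickel acceptor beads added for 1 h at 37 deg C in dark.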
# * marks the source's active call; other numbers are inactive results; i = inactive; ? = inconclusive; nt = no result shown. This is a sample that favours compounds with a hit; in the whole collection about 1.8% have one here. Unless noted, no stated cut-off is given here; in the data, active means activity change below about -65%; inconclusive means mostly about -30% to -63%; inactive means weaker than that. Unless noted, on the % scale 0 is the no-effect control and ±100 the full control effect.
SMILES,Six1-Eya2 inh,PI5P4K alpha inh,Akt phos inh,PI4K2A inh,CtBP-E1A blk
O=C(CSc1nc(-c2cccs2)cc(C(F)(F)F)n1)NCCCN1CCOCC1,-4,8,i,-4,-9
O=C(Cc1cccs1)NCc1cccnc1,-1,-12,-93%*,2,1
C/C(=N\NC(=O)c1ccc(NS(=O)(=O)c2cccs2)cc1)c1ccccc1,2,-53*,i,-5,10
C/C(=N\NC(=O)C1COc2ccccc2O1)c1ccccn1 (configuration not stated),-91*,-10,i,-8,-86*
O=c1cc(CN2CCN(S(=O)(=O)c3ccccc3)CC2)nc2sc(-c3ccccc3Cl)nn12,nt,nt,nt,-1,nt
CCOc1cc(C(c2c(C)[nH][nH]c2=O)c2c(C)[nH][nH]c2=O)cc([N+](=O)[O-])c1O,2,-18,i,-18,2
COc1cccc(N2C(=O)CC(c3c[nH]c4ccccc34)C2=O)c1 (configuration not stated),-10,-12,-102%*,3,-4
CN1CCNC(=O)C1CC(=O)NCC1(c2ccccc2)CCCCC1 (configuration not stated),8,-2,i,-4,nt
COc1cc(/C=C2\SC(=Nc3ccccc3)NC2=O)cc(Cl)c1O,-17,-104*,i,1,16
CCc1cc(=O)oc2c(C)c(O)c(CN3CCCCC3)cc12,5,-2,-93%*,-2,3
COc1cccc(C2=CC(=O)C[C@H](c3ccc(Cl)cc3)C2)c1,11,6,i,-3,4
NC1(C(=O)O)CSSC1,-88*,5,i,-12,0
CCOC(=O)CSc1nnc([C@H](C)NC(=O)OC(C)(C)C)o1,0,-4,-115%*,9,3
Cc1nn(-c2ccccc2)c(C)c1/C=C/C(=O)OCC(=O)Nc1ccc(S(N)(=O)=O)cc1,-20,-1,i,-3,-88*
Oc1cccc(C=NNc2ccccn2)c1,-8,-1,i,-1,3
Cn1c(=O)[nH]c(=O)c2c1nc(Br)n2Cc1ccc(Cl)cc1,0,-18,i,-2,1
COc1cccc(NC(=O)C(=O)NCC(c2cccnc2)N2CCN(c3ccccc3)CC2)c1 (configuration not stated),nt,nt,nt,-5,nt
CC(=O)Nc1cc(-c2ccc(C(=O)N3CCOCC3)cc2)cn2c(-c3ccc(F)c(Cl)c3)cnc12,-13,-8,i,1,-10
COc1ccc(CCNC(=O)c2cc3c(-c4ccccc4F)nn(C)c3s2)c(OC)c1,nt,nt,nt,-3,nt
N#Cc1c(NC(=O)CN2CCOCC2)oc(-c2ccccc2)c1-c1ccccc1,-21,-10,-107%*,16,-14
COC(=O)C1=C(C)NC(C)=C(C(=O)OC)C1c1ccccc1[N+](=O)[O-],-28,-58*,i,3,?
O=C(CSc1nncn1-c1ccccn1)Nc1cccc(Cl)c1,1,-1,i,3,9
O=C(NCCCN1CCOCC1)C(=O)N/N=C/c1ccccc1O,-75*,7,i,2,?
COC(=O)C1=C(C)N(CCCC(=O)O)C(=O)NC1c1ccccc1OS(=O)(=O)c1ccccc1[N+](=O)[O-] (configuration not stated),2,-84*,i,1,-2
CCc1nc(-c2ccc(-c3ccc(OC)cc3)nc2OC)no1,12,15,i,3,12
COC1=C(Nc2ccccc2)C(=O)c2ccccc2C1=O,-83*,0,i,?,-67*
COc1cccc(CNS(=O)(=O)c2cc3c4c(c2)CCC(=O)N4CCC3)c1,6,-17,i,0,0
O=C(CCSc1ccccc1)N1CCN(c2ccccc2)CC1,10,0,i,3,20

# Screening data from PubChem BioAssay.
